The source made the active and inactive calls.
Legend:
[1] = E. coli DRC41 culture turbidity changes, primary screen, E. coli filamentation inducer project, strain DRC41, OD650, 48 h (AID 1152);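 further: E. coli MC1000 strain DRC41 lacking acrAB efflux pump and sulA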; settings: E. coli DRC41 (acrAB sulA), higher = more signal, called active from +8 up or from −8 down
[2] = small-molecule binders of probe aLefty1, primary screen, biochemical, small-molecule microarray, 635/667 nm fluorescence (AID 1153); settings: higher = more signal;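 further: score merges spot fluorescence with signal-to-noise ratio from the scanned slide images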
[3] = PSAC antagonists in infected red cells, primary screen, cell-based, P. falciparum Indochina, OD700, 1 h (AID 1154); settings: P. falciparum Indochina infected RBC osmotic lysis, higher = more signal, called active from +8 up or from −8 down
[4] = PSAC antagonists in infected red cells, primary screen, cell-based, P. falciparum Indochina, OD700, 2 h (AID 1155);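 further: lysis reports solute entry through the parasite surface anion channel PSAC; channel blockers reduce lysis of infected cells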; settings: P. falciparum Indochina infected erythrocytes, osmotic lysis OD700; higher = more signal, called active from +8 up or from −8 down
[5] = osmotic lysis modulators in infected erythrocytes, primary screen, PSAC antagonist project, cell-based, P. falciparum Indochina, OD700, 3 h (AID 1156); settings: higher = more signal, called active from +8 up or from −8 down
[6] = PSAC antagonists in infected red cells, primary screen, cell-based, P. falciparum Indochina, OD700, 18 h (AID 1157); settings: P. falciparum Indochina infected erythrocytes, osmotic lysis OD700, 18 h; higher = more signal, called active from +8 up or from −8 down
[7] = modulators of S6 phosphorylation in cells, primary screen, cell-based, A549, cytoblot, luminescence, serum-stimulated (AID 1158); settings: A549 phospho-S6 cytoblot, 5 h, higher = more signal;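 further: serum-stimulated A549 lung adenocarcinoma cells; signal is phosphorylated S6 detected by cytoblot immunostaining with HRP secondary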
[8] = target: NADPH oxidase 2 (Homo sapiens) (UniProt P04839); experiment: NOX2-dependent H2O2 signal modulators, primary screen, NOX inhibitor project, cell-based, HEK293-NOX2, PMA-stimulated, Amplex Red fluorescence (AID 1159); settings: 45 min, higher = more signal, called active from +8 up or from −8 down; further: test concentration not given here
Sequence of NADPH oxidase 2 (Homo sapiens) (P04839 whole entry, looked up): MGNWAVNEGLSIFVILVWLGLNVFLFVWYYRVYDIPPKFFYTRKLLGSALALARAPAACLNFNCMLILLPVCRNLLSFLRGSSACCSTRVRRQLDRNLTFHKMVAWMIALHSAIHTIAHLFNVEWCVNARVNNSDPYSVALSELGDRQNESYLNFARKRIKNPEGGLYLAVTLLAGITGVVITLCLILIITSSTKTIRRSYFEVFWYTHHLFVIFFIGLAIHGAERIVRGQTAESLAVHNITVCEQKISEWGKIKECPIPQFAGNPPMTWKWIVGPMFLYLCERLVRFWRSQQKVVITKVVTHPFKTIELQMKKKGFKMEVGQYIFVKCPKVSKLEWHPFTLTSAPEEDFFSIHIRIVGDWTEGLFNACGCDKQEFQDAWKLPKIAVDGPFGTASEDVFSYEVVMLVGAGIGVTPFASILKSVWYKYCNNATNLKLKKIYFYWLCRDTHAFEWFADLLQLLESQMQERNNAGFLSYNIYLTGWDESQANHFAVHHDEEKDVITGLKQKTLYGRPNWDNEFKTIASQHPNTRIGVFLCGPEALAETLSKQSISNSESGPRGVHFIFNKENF

[9] = target: NADPH oxidase 4 (Homo sapiens) (UniProt Q9NPH5); experiment: NOX4-dependent H2O2 signal modulators, primary screen, NOX inhibitor project, cell-based, HEK293-NOX4, tetracycline-induced, Amplex Red fluorescence (AID 1160); settings: 45 min, higher = more signal, called active from +8 up or from −8 down
Sequence of NADPH oxidase 4 (Homo sapiens) (Q9NPH5 whole entry, looked up): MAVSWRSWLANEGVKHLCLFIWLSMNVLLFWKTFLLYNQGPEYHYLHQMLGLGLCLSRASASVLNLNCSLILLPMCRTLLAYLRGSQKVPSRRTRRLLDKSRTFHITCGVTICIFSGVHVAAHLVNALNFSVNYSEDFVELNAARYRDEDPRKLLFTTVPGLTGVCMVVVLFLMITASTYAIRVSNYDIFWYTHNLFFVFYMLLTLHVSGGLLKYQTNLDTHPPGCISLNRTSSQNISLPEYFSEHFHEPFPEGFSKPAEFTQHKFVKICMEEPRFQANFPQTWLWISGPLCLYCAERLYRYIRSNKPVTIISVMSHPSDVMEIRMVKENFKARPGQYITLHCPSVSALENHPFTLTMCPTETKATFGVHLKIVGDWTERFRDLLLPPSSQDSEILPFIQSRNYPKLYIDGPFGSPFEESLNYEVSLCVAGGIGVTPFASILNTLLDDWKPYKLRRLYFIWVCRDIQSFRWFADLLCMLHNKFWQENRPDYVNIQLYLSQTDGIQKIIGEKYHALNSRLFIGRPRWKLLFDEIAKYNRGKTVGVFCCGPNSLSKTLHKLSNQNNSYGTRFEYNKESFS

[10] = target: NADPH oxidase 5 (Homo sapiens) (UniProt Q96PH1); experiment: NOX5-dependent H2O2 signal modulators, primary screen, NOX inhibitor project, cell-based, HEK293-NOX5, Amplex Red fluorescence (AID 1161); settings: HEK293-NOX5, ionomycin, 45 min, higher = more signal
Sequence of NADPH oxidase 5 (Homo sapiens) (Q96PH1 whole entry, looked up): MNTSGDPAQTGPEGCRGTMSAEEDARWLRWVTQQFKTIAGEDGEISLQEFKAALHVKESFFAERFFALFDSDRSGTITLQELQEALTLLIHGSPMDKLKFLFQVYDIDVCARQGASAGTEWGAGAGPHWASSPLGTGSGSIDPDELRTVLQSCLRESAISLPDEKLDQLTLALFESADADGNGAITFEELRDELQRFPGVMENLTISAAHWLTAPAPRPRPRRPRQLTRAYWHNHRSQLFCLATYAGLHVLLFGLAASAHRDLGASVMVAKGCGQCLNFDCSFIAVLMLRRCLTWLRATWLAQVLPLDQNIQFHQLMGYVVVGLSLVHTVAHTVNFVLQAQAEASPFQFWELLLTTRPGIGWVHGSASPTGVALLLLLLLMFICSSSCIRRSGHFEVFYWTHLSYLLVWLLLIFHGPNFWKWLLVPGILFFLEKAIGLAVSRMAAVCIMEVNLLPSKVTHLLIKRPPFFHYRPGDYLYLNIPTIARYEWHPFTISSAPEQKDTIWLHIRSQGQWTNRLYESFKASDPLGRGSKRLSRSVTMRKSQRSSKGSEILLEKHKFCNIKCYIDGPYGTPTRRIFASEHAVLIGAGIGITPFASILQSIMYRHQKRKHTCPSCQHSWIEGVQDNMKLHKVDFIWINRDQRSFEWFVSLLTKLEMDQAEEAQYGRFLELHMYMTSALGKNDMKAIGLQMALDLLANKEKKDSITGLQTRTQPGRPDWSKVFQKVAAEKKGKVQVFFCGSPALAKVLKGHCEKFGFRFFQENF

[11] = A549 cell viability effects, profiling panel, calcein-AM fluorescence, 48 h, basal (AID 1162); settings: higher = more signal; further: test concentration not given here
[12] = adipocyte viability effects, profiling panel, cell-based, 3T3-L1 adipocytes, calcein-AM fluorescence, 48 h, basal (AID 1163); settings: 3T3-L1 adipocytes viability, higher = more signal; further: test concentration not given here
[13] = HepG2 cell viability effects, profiling panel, calcein-AM fluorescence, 48 h, basal (AID 1164); settings: higher = more signal; further: test concentration not given here
[14] = MM1S cell viability effects, profiling panel, calcein-AM fluorescence, 48 h, basal (AID 1165); settings: higher = more signal;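 further: viability of MM1S multiple myeloma cells under basal unstimulated conditions; test concentration not given here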
[15] = basal RPMI8226 viability, no added stimulus, profiling panel, cell-based, calcein-AM fluorescence, 48 h, PK04 Diversity Set (AID 1166); settings: RPMI8226 myeloma viability, higher = more signal;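 further: cells grown under basal conditions without added stimulus; test concentration not given here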
[16] = basal HepG2 mitochondrial membrane potential changes, profiling panel, cell-based, JC-1 fluorescence, 24 h, 100 nL compound (AID 1167); settings: higher = more signal; further: test concentration not given here
[17] = basal 3T3-L1 adipocyte mitochondrial potential changes, profiling panel, cell-based, JC-1 fluorescence, 3T3-L1 adipocytes, 24 h, 100 nL compound (AID 1168); settings: JC-1 mitochondrial fluorescence, higher = more signal, called active from +8 up or from −8 down; further: test concentration not given here
[18] = basal RPMI8226 mitochondrial membrane potential changes, profiling panel, cell-based, JC-1 fluorescence, 24 h, 100 nL compound (AID 1169); settings: RPMI8226 myeloma, JC-1 mitochondrial potential fluorescence, higher = more signal; further: test concentration not given here
[19] = basal MM1S mitochondrial membrane potential changes, profiling panel, cell-based, JC-1 fluorescence, 24 h, 100 nL compound (AID 1170); settings: higher = more signal; further: test concentration not given here
[20] = A549 lung cancer cell viability effects, profiling panel, resazurin fluorescence, 24 h, PK04 Diversity Set (AID 1171); settings: higher = more signal, called active from +8 up or from −8 down; further: test concentration not given here

SMILES	z-score [1]	composite z-score [2]	z-score [3]	z-score [4]	z-score [5]	z-score [6]	z-score [7]	z-score [8]	z-score [9]	z-score [10]	z-score [11]	z-score [12]	z-score [13]	z-score [14]	z-score [15]	z-score [16]	z-score [17]	z-score [18]	z-score [19]	z-score [20]
O=C1[C@H]2CCn3c(=O)n(Cc4cc5c(cc4Cl)OCO5)c(=O)n3[C@H]2[C@H](O)[C@@H]2O[C@H]12	0.709 (inactive)	-0.196	0.439 (inactive)	-0.511 (inactive)	-0.277 (inactive)	-0.212 (inactive)	0.489	-0.664 (inactive)	0.135 (inactive)	0.336	0.173	-0.124	-0.0111	-1.72	-0.518	0.039	-0.275 (inactive)	0.177	-0.744	-0.963 (inactive)
O=C1C2=CC[C@H]3C(=O)N(Cc4ccccc4)C(=O)[C@H]3[C@H]2[C@H](O)[C@@H]2O[C@H]12	-0.536 (inactive)	-0.379	0.472 (inactive)	0.147 (inactive)	-0.178 (inactive)	0.157 (inactive)	-0.451	-1.41 (inactive)	0.16 (inactive)	0.44	-0.77	-0.238	-4.47	-3.28	-3.83	-2.12	1.02 (inactive)	-1.05	-2.91	0.152 (inactive)
CC(C)=CCCC(C)=CCON=C1[C@H]2CCn3c(=O)n(-c4ccccc4)c(=O)n3[C@H]2[C@H](O)[C@@H]2O[C@H]12	-0.484 (inactive)	0.688	4.93 (inactive)	0.635 (inactive)	2.07 (inactive)	0.695 (inactive)	0.897	0.856 (inactive)	0.577 (inactive)	-0.799	-0.603	-0.141	-0.838	-2.89	-1.47	-1.07	-0.462 (inactive)	-0.247	-1.81	-1.33 (inactive)
COc1cccc([C@H]2Oc3ccc(OC)cc3C(=NO[C@@H](C)c3cc(-c4c(C)cc(C)cc4C)no3)[C@@H]2O)c1	-1.74 (inactive)	-0.0061	5.05 (inactive)	1.38 (inactive)	-0.0548 (inactive)	0.907 (inactive)	-0.902	0.314 (inactive)	0.21 (inactive)	-0.577	-0.744	-0.583	-1.08	-1.38	-0.845	-2.54	-2.31 (inactive)	0.118	0.463	0.321 (inactive)
O=C1[C@H]2[C@H]3[C@H](O)[C@H](O)CC(=NOCc4ccccc4)[C@H]3CC[C@H]2C(=O)N1C1CCCCC1	-0.135 (inactive)	-0.0222	21.3 (active)	2.36 (inactive)	0.43 (inactive)	0.842 (inactive)	-0.441	-0.622 (inactive)	-1.09 (inactive)	-4.07	0.519	-0.228	0.734	-0.618	-0.498	-1.3	0.028 (inactive)	-0.16	-0.847	-0.329 (inactive)
COc1ccc(COC(=O)NN=C2C[C@@H](O)[C@@H](O)[C@@H]3[C@@H]4C(=O)N(c5cccc(Oc6ccccc6)c5)C(=O)[C@@H]4CC[C@H]23)cc1	0.249 (inactive)	0.4	3.48 (inactive)	-0.469 (inactive)	1.89 (inactive)	-2.15 (inactive)	0.0187	-1.26 (inactive)	-1.6 (inactive)	-1.49	-0.777	0.487	-0.634	0.0646	-1.2	0.89	-1.78 (inactive)	0.197	-1.73	1.29 (inactive)
CC(C)(C)N1C(=O)[C@H]2[C@H]3[C@H](O)[C@H](O)CC(=NNC(=O)OCc4ccccc4)[C@H]3CC[C@H]2C1=O	-1.57 (inactive)	-0.0966	0.988 (inactive)	-0.0262 (inactive)	0.374 (inactive)	-1.13 (inactive)	0.827	-1.18 (inactive)	-0.074 (inactive)	-1.11	-1.13	1.11	-0.516	-0.269	-0.934	-0.639	-1.49 (inactive)	-0.411	-0.823	0.321 (inactive)
O=C(NCCC[N+]1=CC=NC1c1ccccc1)N1CCCc2nc(-c3ccc(Br)cc3)ccc21 (stereo not given)	0.315 (inactive)	-0.164	5.32 (inactive)	0.705 (inactive)	1.5 (inactive)	0.518 (inactive)	-0.26	0.528 (inactive)	-0.261 (inactive)	-1.64	0.478	-1.13	-0.598	-2.52	-0.77	1.13	-0.141 (inactive)	0.184	-0.404	0.811 (inactive)
CCOC(=O)[C@H](CC(C)C)NC(=O)CCC1CC(OC(=O)NCCc2ccc(F)cc2)CC2(CCCC(COC(=O)NCCCN3CCCC3=O)O2)O1 (stereo not given in full)	-0.237 (inactive)	-0.28	1.3 (inactive)	0.0591 (inactive)	-0.172 (inactive)	-0.194 (inactive)	0.181	0.575 (inactive)	0.775 (inactive)	0.802	0.332	-1.03	0.0317	-0.528	-1.8	-0.556	-0.139 (inactive)	-0.912	0.131	0.601 (inactive)
